Assay results published in PubChem BioAssay (Tox21).
Several values for one entry are separate records, joined by “and”; a condition that tells them apart may be missing. Equal entries are not always repeated. Values without a mark were called inactive. Inconclusive results are not listed. Entries that show only a call come without a potency. Activity calls are given as the source filed them. Unless noted, calls come from the whole dose curve; as a rule, active = well fitted curve in the direction sought with a large enough effect in the repeat runs; inconclusive = weak or mixed curves; inactive = no such curve, though single readings can be large; an effect the other way counts as inactive or inconclusive.

Columns and labels:
[1] = qHTS assay for small molecules that induce genotoxicity in human embryonic kidney cells expressing luciferase-tagged ATAD5 (AID 651632); note: nearly all actives have a fitted effect of over 15% in size
How it was run: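 Reporter cells (HEK293T) express luciferase-tagged ATAD5, a protein that accumulates after DNA damage. Treat 16 hr at 37C/5% CO2, add Amplite, wait 30 min at RT, and read luminescence.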

[2] = qHTS assay for small molecules that induce genotoxicity in human embryonic kidney cells expressing luciferase-tagged ATAD5 - cell viability (AID 651634; calls by dose curve; note: nearly all actives have a fitted effect of over 25% in size; note: potency is the fitted concentration of half-maximal effect)
How it was run: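 Seeding of 2,000 HEK293T ATAD5-luciferase cells per well preceded pin-tool compound transfer. Plates sat 15.5 hr at 37C under 5% CO2, then fluorescence was read after 30 min with CellTiter-Fluor.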

[3] = qHTS assay for small molecule disruptors of the mitochondrial membrane potential - cell viability (AID 720634; calls by dose curve; note: nearly all actives have a fitted effect of over 20% in size; note: potency is the fitted concentration of half-maximal effect)
How it was run: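 Measuring cytotoxicity alongside mitochondrial potential, the screen quantified ATP by luminescence in HepG2 cells after 1 hr compound incubation and a 30 min room-temperature CellTiter-Glo step.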

[4] = qHTS assay to test for compound auto fluorescence at 590 nm (red) in HepG2 cells (AID 720674)
How it was run: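 Fluorescence at 590 nm emission following 540 nm excitation was recorded from HepG2 wells one hour after compound transfer, with DMSO-only wells as vehicle and Rose Bengal sodium equivalency as the scale.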

[5] = qHTS assay to test for compound auto fluorescence at 535 nm (green) in HepG2 cells (AID 720675)
[6] = qHTS assay to test for compound auto fluorescence at 460 nm (blue) in HEK293 cells (AID 720678)
How it was run: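 Intrinsic compound fluorescence is recorded in live HEK293 cultures after overnight incubation at 37C, 5% CO2, using excitation 405 nm and emission 460 nm. Values are referenced to triamterene.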

[7] = qHTS assay to test for compound auto fluorescence at 590 nm (red) in HEK293 cells (AID 720679)
How it was run: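 Red autofluorescence, HEK293 cells: 2,000 cells/well; attach 4-5 hr 37C; add 23 nL cpd or DMSO; incubate o/n 37C 5% CO2; read Ex540/Em590; Rose Bengal sodium reference.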

[8] = qHTS assay to test for compound auto fluorescence at 460 nm (blue) in HEK293 cell free culture (AID 720681)
How it was run: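 Compounds were added to cell-free DMEM with 10% FBS and fluorescence read directly. The blue channel used 405 nm excitation and 460 nm emission, with triamterene as the reference fluorophore.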

[9] = qHTS assay to test for compound auto fluorescence at 590 nm (red) in HEK293 cell free culture (AID 720683)
How it was run: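 Cell-free wells of DMEM with 10% FBS received compound, and intrinsic fluorescence was read at excitation/emission 540/590 nm. Values expressed as equivalence to Rose Bengal sodium.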

[10] = qHTS assay to test for compound auto fluorescence at 590 nm (red) in HepG2 cell free culture (AID 720684)
How it was run: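 Compound was pinned into wells holding MEM with 10% FBS and no cells, and red fluorescence was read at Ex/Em 540/590 nm. Signal is expressed as auto fluorescence equivalency relative to Rose Bengal sodium.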

[11] = qHTS assay to test for compound auto fluorescence at 460 nm (blue) in HepG2 cell free culture (AID 720685)
How it was run: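 Compound (23 nL) or DMSO pinned into cell-free MEM with 10% FBS; blue fluorescence read at 405/460 nm excitation/emission, expressed as auto-fluorescence equivalency to triamterene.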

[12] = qHTS assay to test for compound auto fluorescence at 535 nm (green) in HepG2 cell free culture (AID 720686)
[13] = qHTS assay to test for compound auto fluorescence at 460 nm (blue) in HepG2 cells (AID 720687)
How it was run: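 HepG2 cells in MEM with 10% FBS, attached overnight at 37 C, were exposed to compound or DMSO for 1 hr at 37 C, 5% CO2. Blue fluorescence was read at 405/460 nm, with triamterene as reference fluorophore.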

[14] = qHTS assay to test for compound auto fluorescence at 535 nm (green) in HEK293 cells (AID 720680)
[15] = qHTS assay to test for compound auto fluorescence at 535 nm (green) in HEK293 cell free culture (AID 720682)
How it was run: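 Read-out: 485/535 nm fluorescence intensity, calibrated against fluorescein. Medium only (DMEM + 10% FBS, no cells); test compound or DMSO vehicle added by pintool before plate reading.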

[16] = qHTS assay for small molecule disruptors of the mitochondrial membrane potential (AID 720635); note: potency is the fitted concentration of half-maximal effect
How it was run: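 HepG2 cells exposed to compound 1 hr at 37C, then Mito-MPS dye 30 min. Ratio read of aggregate (540/590 nm) versus monomer (490/535 nm) fluorescence.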

[17] = target: Glucocorticoid receptor (Homo sapiens) (UniProt P04150); experiment: qHTS assay to identify small molecule agonists of the glucocorticoid receptor (GR) signaling pathway (AID 720691; active = well fitted activation curve with a large enough effect in the signal ratio in the repeat runs, not every such curve was filed as active; the % refers to the signal ratio); conditions: GR-bla HeLa, beta-lactamase reporter ratio, 18 h; activation: at 62.4 µM (top of the series)
Glucocorticoid receptor (Homo sapiens), sequence (P04150 whole entry, looked up): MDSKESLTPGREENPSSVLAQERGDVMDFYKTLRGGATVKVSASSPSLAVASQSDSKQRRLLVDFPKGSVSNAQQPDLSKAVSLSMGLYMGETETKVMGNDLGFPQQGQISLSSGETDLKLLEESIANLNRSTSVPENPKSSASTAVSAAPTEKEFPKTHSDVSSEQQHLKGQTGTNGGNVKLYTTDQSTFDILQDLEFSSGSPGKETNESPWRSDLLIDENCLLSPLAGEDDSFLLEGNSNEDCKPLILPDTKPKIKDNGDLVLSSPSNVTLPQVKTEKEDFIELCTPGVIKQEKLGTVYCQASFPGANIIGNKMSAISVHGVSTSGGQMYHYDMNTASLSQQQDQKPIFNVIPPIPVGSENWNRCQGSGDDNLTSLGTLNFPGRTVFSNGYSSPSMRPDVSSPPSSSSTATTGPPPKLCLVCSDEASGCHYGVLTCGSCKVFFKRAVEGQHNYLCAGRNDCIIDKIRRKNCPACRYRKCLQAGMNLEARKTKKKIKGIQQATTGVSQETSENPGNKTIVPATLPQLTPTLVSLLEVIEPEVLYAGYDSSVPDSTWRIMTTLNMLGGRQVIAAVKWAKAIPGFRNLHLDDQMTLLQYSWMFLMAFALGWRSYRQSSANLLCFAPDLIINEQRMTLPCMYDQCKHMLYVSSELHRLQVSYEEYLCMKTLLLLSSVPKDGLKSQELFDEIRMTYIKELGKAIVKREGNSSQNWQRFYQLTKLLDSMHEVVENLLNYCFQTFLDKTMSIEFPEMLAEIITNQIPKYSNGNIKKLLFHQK
How it was run: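 Reporter read-out: fluorescence intensity following 2 h room-temperature LiveBLAzer B/G FRET substrate loading. Prior step: GR-bla HeLa cells held 4 h, then treated 18 h at 37 C.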

[18] = target: Glucocorticoid receptor (Homo sapiens) (UniProt P04150); experiment: qHTS assay to identify small molecule antagonists of the glucocorticoid receptor (GR) signaling pathway (AID 720692; active = well fitted inhibition curve with a large enough effect in the signal ratio in the repeat runs, not every such curve was filed as active; the % refers to the signal ratio; note: potency is the fitted concentration of half-maximal effect)
How it was run: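 Dexamethasone (5 nM final) stimulated a stably integrated GRE-beta-lactamase reporter in HeLa cells during 18 h co-incubation with compounds; signal was quantified as fluorescence intensity of B/G FRET substrate after 2 h.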

Compound | Potency [1] | Potency [2] | Potency [3] | Potency [4] | Potency [5] | Potency [6] | Potency [7] | Potency [8] | Potency [9] | Potency [10] | Potency [11] | Potency [12] | Potency [13] | Potency [14] | Potency [15] | Potency [16] | Potency [17] | Potency [18]
CCCOc1sc(C(=O)N2CCC(c3cc(CN)ccc3F)CC2)c(C)c1Br | inactive | inactive | inactive | inactive | inactive | inactive | inactive | inactive | inactive | inactive | inactive | inactive | inactive | – | – | – | – | –
CSc1ccc2c(c1)N(CCC1CCCCN1C)c1ccccc1S2 (centres undefined) | inactive | 29.8 µM (active) and 68.3 µM (active) | – | inactive | – | inactive | inactive | – | inactive | inactive | inactive | inactive | inactive | inactive | inactive | – | – | –
CCCCCCOc1cc(C)c(O)c(C)c1C | inactive | – | 27.6 µM (active) | inactive | inactive | inactive | inactive | inactive | inactive | inactive | inactive | inactive | inactive | inactive | – | 5.51 µM (active) | – | –
CC=O | inactive | – | – | inactive | inactive | – | inactive | inactive | inactive | inactive | inactive | inactive | inactive | – | inactive | – | – | –
CCCCCCC(C)OC(=O)COc1nc(F)c(Cl)c(N)c1Cl (centres undefined) | inactive | inactive | – | inactive | inactive | inactive | inactive | inactive | inactive | inactive | inactive | inactive | inactive | inactive | inactive | 61.1 µM (active) | – | –
CSc1c(Cl)c(Cl)c(Cl)c(Cl)c1Cl | inactive | inactive | inactive | inactive | inactive | inactive | inactive | – | inactive | inactive | inactive | inactive | inactive | – | inactive | – | inactive | inactive
CN(C)CCCN1c2ccccc2CCc2ccccc21 | – | inactive | inactive | inactive | inactive | inactive | inactive | inactive | inactive | inactive | inactive | inactive | inactive | inactive | inactive | – | – | –
O=C1Nc2ccc(Cl)cc2[C@@](C#CC2CC2)(C(F)(F)F)O1 | inactive | – | 29.8 µM (active) | inactive | inactive | – | inactive | – | inactive | inactive | inactive | inactive | inactive | inactive | inactive | 4.73 µM (active) | inactive | 23.9 µM (active)
